Assay [1] is described as follows: qHTS assay to identify small molecule agonists of the vitamin D receptor (VDR) signaling pathway - cell viability counter screen (AID 743224). Also: series mostly up to about 63 µM; nearly all actives have a fitted effect of over 50% in size. Summed up:
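Counter screen run in the same wells as the VDR-bla reporter assay: CellTiter-Glo luminescence, 30 min at room temperature, after 16 h compound treatment at 37C of cells pre-plated for 4 h.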
A general note: qHTS replaces the single test concentration by a dilution series.

The nature of assay [2]: qHTS assay to identify small molecule antagonists of the vitamin D receptor (VDR) signaling pathway - cell viability counter screen (AID 743225). Also: nearly all actives have a fitted effect of over 50% in size. Summed up:
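Cytotoxicity toward the VDR-bla HEK 293T line was scored by ATP-based CellTiter-Glo luminescence, read in the wells already used for the beta-lactamase readout after 16 h compound treatment under 3 nM 1-alpha,25-dihydroxyvitamin D3 stimulation.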

A short description of assay [3]: qHTS assay to identify small molecule agonists of the NFkB signaling pathway - cell viability counter screen (AID 1159515; calls by dose curve; also: series mostly up to about 61 µM; nearly all actives have a fitted effect of over 55% in size). In short, it runs like this: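 Read by CellTiter-Glo luminescence (30 min, room temperature) in the wells also used for the beta-lactamase FRET read. ME-180 NFkB-bla cells at 2,000 per well were plated overnight, then exposed to compound for 5 hr at 37 C.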

Assay [4] can be described thus: qHTS assay to identify small molecule agonists of the endoplasmic reticulum stress response signaling pathway (AID 1159516; active = well fitted activation curve with a large enough effect in the signal ratio in the repeat runs, not every such curve was filed as active; the % refers to the signal ratio). In short, it runs like this:
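Ratiometric FRET readout (405 nm excitation; 460 and 530 nm emission) of a beta-lactamase gene driven by the ER stress response element, after 2 hr substrate loading. HeLa ESRE-bla cells were seeded overnight and treated with compounds for only 5 hr at 37 C.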

Assay [5] can be described thus: qHTS assay to identify small molecule agonists of the endoplasmic reticulum stress response signaling pathway - cell viability counter screen (AID 1159517; calls by dose curve; also: series mostly up to about 61 µM; nearly all actives have a fitted effect of over 50% in size). Summed up:
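Cytotoxicity of test compounds toward ESRE-bla HeLa cells was assessed after 5 hr exposure. The luminescent CellTiter-Glo signal was measured 30 min after reagent addition.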

Assay [6] in a line: qHTS assay to identify small molecule antagonists of the retinoid-related orphan receptor gamma (ROR-gamma) signaling pathway - cell viability counter screen (AID 1159520). Also: nearly all actives have a fitted effect of over 50% in size. In short, it runs like this:
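Tet-on ROR gamma CHO cells (1,000/well) were plated 4 hr, given compounds in DMSO for 2 hr at 37 C, then induced with 1 uM final doxycycline for 16 hr. Viability was read as ATP by CellTiter-Glo luminescence after 30 min.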

For assay [7], the target named is Nuclear receptor ROR-gamma (Homo sapiens) (UniProt P51449). The assay can be described thus: qHTS assay to identify small molecule antagonists of the retinoid-related orphan receptor gamma (ROR-gamma) signaling pathway (AID 1159521; also: nearly all actives have a fitted effect of over 50% in size; also: potency is read from the fitted curve at half-maximal effect). In short, it runs like this:
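Readout: ONE-Glo luciferase luminescence, 30 min at room temperature. System: Tet-on RORγ CHO, RORE-LUC. Sequence: compound 2 h, doxycycline 1 uM final, 16 h at 37 C.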

Assay [8] can be described thus: qHTS assay to identify small molecule agonists of the AP-1 signaling pathway - cell viability counter screen (AID 1159525; calls by dose curve; also: nearly all actives have a fitted effect of over 55% in size). Summed up:
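Each titration point was normalised to DMSO and tetra n-octyl ammonium bromide controls. The read was Cell Titer Glo luminescence after 30 min at RT, following 5 h compound exposure of ME-180 AP-1-bla cells at 37 °C.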

Assay [9] in a line: qHTS assay to identify small molecule agonists of the AP-1 signaling pathway (AID 1159526; calls by dose curve; also: potency is read from the fitted curve at half-maximal effect).
Assay [10] is described as follows: qHTS assay to identify small molecule agonists of the RXR signaling pathway - cell viability counter screen (AID 1159529). In short, it runs like this:
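Tox21 10K compounds were tested for cytotoxicity against GeneBLAzer RXR-alpha HEK 293T cells grown in 2% charcoal-stripped FBS. Exposure lasted 16 hr at 37 C, 5% CO2; viability read by CellTiter-Glo luminescence.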

Assay [11] is described as follows: qHTS assay to identify small molecule antagonists of the retinoid acid receptor (RAR) signaling pathway - cell viability counter screen (AID 1159551). Also: nearly all actives have a fitted effect of over 35% in size. In short, it runs like this: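 Cytotoxicity counter screen: ATP content quantified by CellTiter-Glo luminescence in C3RL4 cells treated 6 hr at 37 C with compound and retinol (1 uM final). Cells plated at 1,000/well and cultured overnight before dosing.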

The nature of assay [12]: qHTS assay to identify small molecule antagonists of the retinoic acid receptor (RAR) signaling pathway (AID 1159552; also: nearly all actives have a fitted effect of over 50% in size). In short, it runs like this:
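Overnight-plated C3RL4 reporter cells get compound, then retinol to 1 uM final; plates sit 6 hr at 37 C, 5% CO2. A luciferase reagent is added and light output recorded after 30 min at room temperature.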

Assay [13] can be described thus: qHTS assay to identify small molecule agonists of the retinoic acid receptor (RAR) signaling pathway (AID 1159553). Summed up:
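Luminescence was measured 30 min after luciferase reagent addition at room temperature. Before that, C3RL4 reporter cells (1,000 per well, plated overnight) were treated with compound for 6 hr at 37 C and 5% CO2.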

Assay [14] is described as follows: qHTS assay to identify small molecule antagonists of the estrogen related receptor (ERR) signaling pathway - cell viability counter screen (AID 1224818). Also: series mostly up to about 46 µM. In short, it runs like this: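 Cytotoxicity counter screen: fluorescence from CellTiter-Fluor, added after 17.5 h compound exposure at 37 C and read 30 min later. ERR cell line seeded at 2,000 cells/well, preincubated 6 h before dosing.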

Assay [15] in a line: qHTS assay to identify small molecule antagonists of the estrogen related receptor (ERR) signaling pathway (AID 1224819; also: nearly all actives have a fitted effect of over 50% in size; also: potency is read from the fitted curve at half-maximal effect). In short, it runs like this: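 LOPAC library screened for antagonism as reduced One-Glo luminescence in ERR reporter cells (2,000/well). Compounds were added after 6 h pre-incubation and left 18 h at 37C; reading followed a 30 min room-temperature reagent step.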

Assay [16] can be described thus: qHTS assay to identify small molecule agonists of the estrogen related receptor (ERR) signaling pathway (AID 1224820). In short, it runs like this: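 Luminescence readout (One-Glo, 30 min RT) from NTP-supplied ERR cell line exposed to compounds for 18 h at 37 C. Cells seeded 2,000 per well and pre-incubated 6 h before pin-tool compound transfer.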
Assay [17] in a line: qHTS assay to identify small molecule antagonists of the estrogen related receptor signaling pathway with the pleiotropic PPARgamma coactivator (PGC) cell viability counter screen (AID 1224822; also: series mostly up to about 46 µM). Summed up: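 Viability counter-screen read by fluorescence intensity after 30 min with CellTiter-Fluor at 37 C; PGC/ERR reporter cells were exposed to compounds for 17.5 h at 37 C following a 6 h preincubation.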

The target in assay [18] is Retinoic acid receptor RXR-alpha (Homo sapiens) (UniProt P19793). As to the kind of experiment: qHTS assay to identify small molecule agonists of the RXR signaling pathway (AID 1159527; calls by dose curve; also: nearly all actives have a fitted effect of over 35% in size). In short, it runs like this:
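Reporter activation is measured as beta-lactamase activity via FRET substrate cleavage (emission 460/530 nm) in HEK 293T cells expressing an RXR-alpha-driven bla construct, following 16 hr compound exposure at 37 C.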

The test system of assay [19] is estrogen-related receptor alpha (ERRalpha) with PGC-1alpha coactivator, human. As to the kind of experiment: qHTS assay to identify small molecule antagonists of the estrogen related receptor signaling pathway with the pleiotropic PPARgamma coactivator (PGC) (AID 1224821; calls by dose curve). Summed up:
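PGC/ERR reporter cells; 6 h pre-incubation 37 C/5% CO2; pin-tool compound in DMSO, 18 h 37 C; One-Glo added, 30 min RT; luminescence read. qHTS antagonist mode.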

These results are taken from PubChem BioAssay (Tox21).

Structures are written as SMILES. Several values for one entry are separate records, joined by “and”; a condition that tells them apart may be missing. Equal entries are not always repeated. Results filed as inconclusive are left out. Activity calls are given as the source filed them. Unless noted, calls follow the shape of the dose curve; as a rule, active = well fitted curve in the direction sought with a large enough effect in the repeat runs; inconclusive = weak or mixed curves; inactive = no such curve, though single readings can be large; an effect the other way counts as inactive or inconclusive.

Sequence of Retinoic acid receptor RXR-alpha (Homo sapiens) (P19793 whole entry, looked up): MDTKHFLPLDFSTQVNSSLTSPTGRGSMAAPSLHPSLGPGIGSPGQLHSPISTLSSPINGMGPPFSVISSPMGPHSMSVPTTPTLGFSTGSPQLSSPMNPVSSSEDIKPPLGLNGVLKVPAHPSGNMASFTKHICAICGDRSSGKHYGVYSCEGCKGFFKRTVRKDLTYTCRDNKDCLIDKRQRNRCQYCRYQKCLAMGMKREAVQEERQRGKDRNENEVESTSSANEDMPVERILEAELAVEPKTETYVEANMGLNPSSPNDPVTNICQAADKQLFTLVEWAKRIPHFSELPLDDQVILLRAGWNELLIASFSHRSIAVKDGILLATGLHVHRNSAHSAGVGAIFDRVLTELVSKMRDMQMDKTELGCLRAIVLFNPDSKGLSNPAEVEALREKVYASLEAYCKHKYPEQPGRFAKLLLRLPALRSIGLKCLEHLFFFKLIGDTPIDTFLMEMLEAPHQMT

Consider `CC(C)C(=O)Nc1ccc([N+](=O)[O-])c(C(F)(F)F)c1`, for which the Potency entry in assay [1], in [2], in [3], in [4], in assay [5] and in [6] was “inactive” throughout. Also, the Potency result in assay [8], in [9], in assay [10], in [11], in [12] and in assay [13] was “inactive” throughout. Besides, the Potency result in assay [17] is “inactive”. In addition, the Potency in assay [7] is 28.1 µM (active) and 10.9 µM (active) and 33.5 µM (active); in [15] it was 22.8 µM (active). Moreover, the compound was called inactive in [14] and in assay [16].

`CN(C)CCOC(c1ccccc1)c1ccccc1`: the Potency entry in assay [1], in [2], in assay [3], in [4], in assay [5] and in assay [6] was “inactive” throughout. Besides, the Potency result in assay [7], in [8], in [10], in [11], in assay [13] and in assay [17] was “inactive” throughout. Further, the Potency in [9] was 49.3 µM (active). Further, the compound was classed as inactive in [14].

On to `NS(=O)(=O)O`, for which the Potency result in [1], in assay [2], in assay [3], in [4], in [5] and in assay [6] was “inactive” each time. For the same compound, the Potency entry in [7], in assay [8], in [9], in assay [18], in assay [10] and in assay [11] was “inactive” in each case.

`CN(C)CCOC(C)(c1ccccc1)c1ccccn1` (centres undefined): the Potency entry in [1], in [2], in [3], in [4], in [5] and in assay [6] was “inactive” in each case. Moreover, the Potency result in [7], in [8], in assay [9], in assay [10], in [11] and in assay [12] was “inactive” each time. Also, the Potency entry in assay [13], in assay [15] and in assay [17] was “inactive” each time. The compound was called inactive in assay [14], in [16] and in [19].

Take `CC(=O)C(=O)O`: the Potency result in [1], in [2], in [3], in assay [4], in assay [5] and in [6] was “inactive” throughout. Further, the Potency entry in [7], in assay [8], in assay [9], in assay [10], in assay [11] and in assay [12] was “inactive” in each case. In addition, the Potency entry in [13] was “inactive”.

For `C[C@](N)(Cc1ccc(O)c(O)c1)C(=O)O`, the Potency result in assay [1], in [2], in assay [3], in assay [4], in [5] and in assay [6] was “inactive” each time. In addition, the Potency result in [7], in [8], in [9], in [10], in [11] and in assay [13] was “inactive” in each case. Moreover, the Potency entry in assay [17] was “inactive”. In addition, in assay [14], the compound was classed as inactive.

For `NC1CCCCC1`, the Potency result in [1], in [2], in [3], in [4], in assay [5] and in [6] was “inactive” each time. In addition, the Potency entry in assay [7], in [8], in assay [9], in assay [10], in assay [11] and in assay [12] was “inactive” throughout. Besides, in assay [13], the Potency result was “inactive”.

For the compound `Oc1ccccc1`, the Potency result in assay [1], in assay [2], in assay [3], in [4], in assay [5] and in assay [6] was “inactive” throughout. For the same compound, the Potency entry in assay [7], in [8], in assay [9], in [10], in assay [11] and in assay [12] was “inactive” in each case. The Potency result in assay [13] is “inactive”.
